Experimental findings from PubChem BioAssay (NCI) are described below.

This is part of a sample that, as a whole, favours compounds with a hit. Of some 83,000 tested, about 20% had one in any assay.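 Method: cells in 96-well plates; compound added at one concentration; 48 h incubation; percent growth measured; values under 10 scored active.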 Active and inactive are the calls of the source.

The subject of this assay is MALME-3M melanoma. As to the kind of experiment: NCI-60 one-dose screen, 48 h (100 = growth as untreated, 0 = no growth, -100 = all killed). To be noted: 10 µM unless noted.
For `COc1cc2c(=O)n(C3CCCCCCC3)c3c4cc[nH]c4ncc3c2cc1OC`, the growth was 62.6% (inactive).

In the case of `C1CCC([PH+](C2CCCCC2)C2CCCCC2[PH+](C2CCCCC2)C2CCCCC2)CC1.[Au].[CH-]1CCCCC1CC1CCCC[N-]1` (configuration not stated), the growth is -43.5% (active).

As to `CCCCN1CCCC[C@@H]1C(=O)N[C@H](C(=O)N(C)[C@H](C[C@@H](OC(C)=O)c1nc(C(=O)NC2CCC(C(=O)OC)CC2)cs1)C(C)C)C(C)C` (some centres not stated), the growth was 43.8% (inactive).

Consider `CS(=O)(=O)CCN1CC2CCCC(C2)C1`, for which the growth is 111% (inactive).

Turning to `COC(=O)[C@@H](C)C[C@H](Cc1ccccc1)NC(=O)c1nc([C@@H](C[C@H](C(C)C)N(C)C(=O)[C@@H](NC(=O)[C@H]2CCCCN2C)C(C)C)OC(C)=O)sc1C(C)C`, the growth was 57.5% (inactive).

For `C=CC[Se]C(=O)c1ccccc1OC(C)=O`, the growth is 30.9% (inactive).

Turning to `CC(C)[C@@H]1NC(=O)[C@]2(C)CSC(=N2)c2csc(n2)CNC(=O)C[C@@H](/C=C/CCS)OC1=O`, the growth is 21.4% (inactive).

Consider `Clc1cccc(Cl)c1Cl`, for which the growth was 103% (inactive).

As for `O=C(CC1(O)C(=O)Nc2ccc(Cl)cc21)c1ccc(C(=O)NCC2CCC3(CC2)OOC2(CCCCC2)OO3)cc1` (configuration not stated), the growth is -51.5% (active).

Turning to `COc1ccc(C(O)(C(=O)O)c2ccc(OC)cc2)cc1`, the growth is 105% (inactive).

As to `CCn1c2ccccc2c2cc(C(=O)c3ccc(C)c4ccccc34)ccc21`, the growth is 74.4% (inactive).

On to `COC(=O)[C@]12CCC(C)(C)C[C@H]1[C@H]1C(=O)C[C@@H]3[C@@]4(C)C[C@@]5(CC(C)(C)[C@@H]4CC[C@@]3(C)[C@]1(C)CC2)OO[C@@](C)(C(F)(F)F)O5`, for which the growth was 108% (inactive).

As for `CC[C@]12C=CCN3CC[C@@]4(c5ccc(OC)cc5N(C)[C@H]4[C@@](O)(C(=O)OC)[C@@H]1OC(=O)CCCC[P+](c1ccccc1)(c1ccccc1)c1ccccc1)[C@@H]32`, the growth was -35.8% (active).

As for `CCCCCCCCOC(=O)CCN1CC1`, the growth was 110% (inactive).

With `CC1[C@H](C)OC(=O)CC(O)CC(O)CC(O)CCC(O)C(O)C[C@]2(O)CC(O)C(C(=O)O)C(CC(OC3O[C@H](C)[C@@H](O)[C@H](N)[C@@H]3O)/C=C/C=C/C=C/C=C/CC/C=C/C=C/[C@H](C)[C@H]1O)O2` (some centres not stated), the growth was 99.3% (inactive).

With `c1cc2c(c3c1CCNC3)OCO2`, the growth is 94.8% (inactive).

As to `Cc1ccc(N2COOC3(OOC2)C2CC4CC(C2)CC3C4)cc1`, the growth was 110% (inactive).

For the compound `O=C(CC1(O)C(=O)N(Cc2ccccc2)c2ccc(Br)cc21)c1ccc(C(=O)NCC2CCC3(CC2)OOC2(CCCCC2)OO3)cc1` (configuration not stated), the growth was -68.1% (active).

Turning to `C[C@@H]1C[C@@]2(C)[C@@H](CC[C@@H]3[C@@H]2CC[C@]2(C)C(=O)CC[C@@H]32)CC1=O`, the growth was 118% (inactive).

Consider `CCN(CC)c1ccc2c(c1)OC(N)=C(C#N)C2c1cc(OC)c2c(c1)OCO2` (configuration not stated), for which the growth is 61.1% (inactive).

Take `O=P(Oc1ccc(Cl)cc1)(N1CC1)N1CC1`: the growth is 104% (inactive).

`O=[N+]([O-])c1cc(I)cc([N+](=O)[O-])c1`: the growth is 101% (inactive).

As for `CC(=O)O[C@H](C[C@H](C(C)C)N(C)C(=O)[C@@H](NC(=O)[C@H]1CCCCN1C)C(C)(C)C)c1nc(C(=O)N[C@@H](Cc2ccccc2)C[C@H](C)C(=O)O)cs1`, the growth is 66.7% (inactive).

With `CC[C@H](C)[C@H](NC(=O)[C@H]1CCCCN1C)C(=O)N(C)[C@H](C[C@@H](O)c1nc(C(=O)N[C@@H](Cc2ccccc2)C[C@H](C)C(=O)O)cs1)C(C)C`, the growth was 77.6% (inactive).

For the compound `CN1CCC(O)(c2ccc(F)cc2)C(C(=O)c2ccc(F)cc2)C1` (configuration not stated), the growth was 84.6% (inactive).

Regarding `O=C1NC(=O)C(=Cc2cccn2CCCCCn2c3ccccc3c(=O)c3ccccc32)C(=O)N1`, the growth was 119% (inactive).

On to `COC(=O)[C@@H](C[C@H](Cc1ccccc1)NC(=O)c1csc([C@@H](C[C@H](C(C)C)N(C)C(=O)[C@@H](NC(=O)[C@H]2CCCCN2C)C(C)C)OC(C)=O)n1)NC(=O)OCc1ccccc1`, for which the growth was -42.5% [9.5 µM] (active).

For the compound `CN(C)CCCOc1ccc2c(c1)c(C(=O)C(=O)NCCO)cn2Cc1ccccc1`, the growth is 97.1% (inactive).

On to `COc1cc(C=Nc2cc(Cl)cc(Cl)c2)ccc1N(CCCl)CCCl`, for which the growth was 74.9% (inactive).

For `CCOC(=O)N[C@H]1CCc2c(Br)c(OC)c(OC)c(OC)c2-c2ccc(SC)c(=O)cc21`, the growth is 35.1% (inactive).

Take `C/C(CC(C)(C)N1CC1)=N\NC(=O)Nc1cccc2ccccc12`: the growth was 74.5% (inactive).

As for `C[C@]12CCc3sc(-c4ccccc4O)nc3C1=CC[C@@H]1[C@@H]2CC[C@]2(C)C(=O)CC[C@@H]12`, the growth was 102% (inactive).

Take `CC[C@H](C)[C@H](NC(=O)[C@H]1CCCCN1C)C(=O)N(C)[C@H](CC(=O)c1nc(C(=O)N[C@@H](Cc2ccccc2)C[C@H](C)C(=O)O)cs1)C(C)C`: the growth was 67.1% (inactive).

As to `COc1cccc(/C=C/[N+](=O)[O-])c1`, the growth is 89.8% (inactive).

For the compound `O=C1CC2(CC3(Cl)C(Cl)=C(Cl)C2(Cl)C3(Cl)Cl)C(=O)O1` (configuration not stated), the growth was 101% (inactive).

For the compound `CC12CCC3C(CCC4=CC(=O)CCC43CF)C1CCC2=O` (configuration not stated), the growth was 94.2% (inactive).

`Nc1ccc(-c2nc3cc(F)ccc3[se]2)cc1F`: the growth was 102% (inactive).
